# From the supplement of paper PMC12494721
# Where a name gives a salt, the structure may show the parent alone. A number with no mark means an inactive call.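 Rule for the calls: for the amine columns active = adjusted P below 0.05 in both replicates with a change the same way and a mean fold change under 0.8 or over 1.25; inactive = the rest.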
# System: Klebsiella aerogenes DSM 30053
# Experiment: fold change of Histamine concentration vs plate DMSO controls (fold change (ratio)); higher = more amine produced, active = hit call of the paper (significant change in both replicates, either direction)
# Conditions: incubation time: 27 h, anaerobic, 37 °C
# Summary of the method: (§1)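 Extracts of whole anaerobic mGAM cultures were analysed for amines by LC–triple-quadrupole MS with dynamic MRM and external calibration curves, with drift corrected within batch. Four gut strains were grown at 37 °C for 27 h in 80 µL wells with compounds at 20 µM final, sweeteners at 50 µM final. Each value expresses fold change over plate DMSO controls. The average of 2 biological replicates is shown.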
row,SMILES,fold change of Histamine concentration
1,C[C@H](NCc1ccc(OCc2cccc(F)c2)cc1)C(N)=O [Safinamide] (20 µM),1.02
2,Cc1cc(NS(=O)(=O)c2ccc(N)cc2)nc(C)n1 [Sulfisomidine] (20 µM),1.02
3,O=C(O)Cc1ccccc1Nc1c(Cl)cccc1Cl [Diclofenac sodium] (20 µM),1.06
4,CN1CCCN=C1/C=C/c1cccs1 [Pyrantel tartrate] (20 µM),0.952
5,CN(C(=O)C(Cl)Cl)c1ccc(OC(=O)c2ccco2)cc1 [Diloxanide furoate] (20 µM),1
6,O=C(Oc1ccccc1)c1ccccc1O [Phenyl salicylate] (20 µM),1.09
7,CCCCC(C)(O)C/C=C/[C@H]1[C@H](O)CC(=O)[C@@H]1CCCCCCC(=O)OC (mixture of isomers) [Misoprostol] (20 µM),1.04
8,Cc1cc(C(C)(C)C)c(O)c(C)c1CC1=NCCN1 [Oxymetazoline hydrochloride] (20 µM),0.947
9,CCN(CC)CCc1nc(-c2ccccc2)no1 [Oxolamine citrate salt] (20 µM),1.04
10,COc1ccc2c(c1)c(CC(=O)OCC(=O)O)c(C)n2C(=O)c1ccc(Cl)cc1 [Acemetacin] (20 µM),0.983
11,Cn1cnc([N+](=O)[O-])c1Sc1ncnc2[nH]cnc12 [Azathioprine] (20 µM),0.991
12,CCOC(=O)c1ccc(N)cc1 [Benzocaine] (20 µM),0.954
13,COC1=C(OC)C(=O)C(CCCCCCCCCCO)=C(C)C1=O [Idebenone] (20 µM),1.06
14,CC(=O)NCCCS(=O)(=O)O [Acamprosate calcium] (20 µM),1.02
15,CC(C)NCC(O)COc1cccc2[nH]c3ccccc3c12 (configuration not stated) [Carazolol] (20 µM),1.06
16,CC(C(=O)O)c1ccc(N2Cc3ccccc3C2=O)cc1 (configuration not stated) [Indoprofen] (20 µM),1.04
17,CC1(C)S[C@@H]2[C@H](NC(=O)[C@H](N)c3ccccc3)C(=O)N2[C@H]1C(=O)O [Ampicillin trihydrate] (20 µM),0.914
18,CCN1CCCC1CNC(=O)c1cc(S(=O)(=O)CC)c(N)cc1OC (configuration not stated) [Amisulpride] (20 µM),1.01
19,COC(=O)Nc1nc2cc(C(=O)c3ccc(F)cc3)ccc2[nH]1 [Flubendazol] (20 µM),0.979
20,CCOc1nc2cccc(C(=O)OCc3oc(=O)oc3C)c2n1Cc1ccc(-c2ccccc2-c2noc(=O)[nH]2)cc1 [Azilsartan medoxomil] (20 µM),1.04
21,COc1cc(C(=O)N2CCOCC2)cc(OC)c1OC [Trimetozine] (20 µM),0.989
22,"CC(C)NC[C@@H](O)COc1ccc(CC(N)=O)cc1 [(R,+) Atenolol] (20 µM)",0.951
23,O=C(O)Cc1sc(-c2ccccc2)nc1-c1ccc(Cl)cc1 [Fentiazac] (20 µM),0.945
24,Nc1nc(CC(=O)Nc2ccc(CCNC[C@H](O)c3ccccc3)cc2)cs1 [Mirabegron] (20 µM),0.931
25,NS(=O)(=O)c1cc2c(cc1Cl)NC(CC1CCCC1)NS2(=O)=O (configuration not stated) [Cyclopenthiazide] (20 µM),1.01
26,Cc1cc(/C=C/c2ccc3cc(N(C)C)ccc3[n+]2C)c(C)n1-c1ccccc1 [Pyrvinium pamoate] (20 µM),0.936
27,CN1CCC(=C2c3ccccc3C=Cc3ccccc32)CC1 [Cyproheptadine hydrochloride] (20 µM),1.03
28,Cc1ccccc1OCC(O)CO (configuration not stated) [Mephenesin] (20 µM),1.01

# System: Clostridium sporogenes DSM 1664
# Experiment: fold change of Tryptamine concentration vs plate DMSO controls (fold change (ratio)); higher = more amine produced, active = hit call of the paper (significant change in both replicates, either direction)
# Conditions: incubation time: 27 h, anaerobic, 37 °C
# Summary of the method: as §1
row,SMILES,fold change of Tryptamine concentration
1,O=C(O)c1cc(-c2ccc(F)cc2F)ccc1O [Diflunisal] (20 µM),1.01
2,Fc1ccc([C@@H]2CCNC[C@H]2COc2ccc3c(c2)OCO3)cc1 [Paroxetine hydrochloride] (20 µM),0.925
3,CCN(CC)CCOC(=O)C1(C2CCCCC2)CCCCC1 [Dicyclomine hydrochloride] (20 µM),0.991
4,CN1[C@@H]2CC[C@H]1C[C@@H](OC(=O)c1c[nH]c3ccccc13)C2 [Tropisetron hydrochloride] (20 µM),1.01
5,NC(=O)N1c2ccccc2CC(=O)c2ccccc21 [Oxcarbazepine] (20 µM),0.996
6,N=C(NCCCCCCNC(=N)NC(=N)Nc1ccc(Cl)cc1)NC(=N)Nc1ccc(Cl)cc1 [Chlorhexidine] (20 µM),0.032 (active)
7,CC(=O)Nc1ccccc1 [Acetanilide] (20 µM),1.03
8,Nc1nc(N)nc(-c2cc(Cl)ccc2Cl)n1 [Irsogladine maleate] (20 µM),0.978
9,Cc1ccsc1C(=CCCN1CCC[C@@H](C(=O)O)C1)c1sccc1C [Tiagabine hydrochloride] (20 µM),0.999
10,"CC(C)NCC(O)c1ccc(O)c(O)c1 (single isomer, unassigned; (-)) [(-) Isoproterenol hydrochloride] (20 µM)",1.03
11,CN(C)CCN(Cc1ccccc1)c1ccccn1 [Tripelennamine hydrochloride] (20 µM),1.01
12,C[C@H](NCc1ccc(OCc2cccc(F)c2)cc1)C(N)=O [Safinamide] (20 µM),1.03
13,Cc1cc(NS(=O)(=O)c2ccc(N)cc2)nc(C)n1 [Sulfisomidine] (20 µM),1.08
14,O=C(O)Cc1ccccc1Nc1c(Cl)cccc1Cl [Diclofenac sodium] (20 µM),0.699 (active)
15,CN1CCCN=C1/C=C/c1cccs1 [Pyrantel tartrate] (20 µM),1.02
16,CN(C(=O)C(Cl)Cl)c1ccc(OC(=O)c2ccco2)cc1 [Diloxanide furoate] (20 µM),0.918
17,O=C(Oc1ccccc1)c1ccccc1O [Phenyl salicylate] (20 µM),1.12
18,CCCCC(C)(O)C/C=C/[C@H]1[C@H](O)CC(=O)[C@@H]1CCCCCCC(=O)OC (mixture of isomers) [Misoprostol] (20 µM),0.979
19,Cc1cc(C(C)(C)C)c(O)c(C)c1CC1=NCCN1 [Oxymetazoline hydrochloride] (20 µM),1.03
20,CCN(CC)CCc1nc(-c2ccccc2)no1 [Oxolamine citrate salt] (20 µM),1.04

row,SMILES,fold change of Tryptamine concentration
1,COc1ccc2c(c1)c(CC(=O)OCC(=O)O)c(C)n2C(=O)c1ccc(Cl)cc1 [Acemetacin] (20 µM),0.98
2,Cn1cnc([N+](=O)[O-])c1Sc1ncnc2[nH]cnc12 [Azathioprine] (20 µM),1.04
3,CCOC(=O)c1ccc(N)cc1 [Benzocaine] (20 µM),1.1
4,COC1=C(OC)C(=O)C(CCCCCCCCCCO)=C(C)C1=O [Idebenone] (20 µM),1.02
5,CC(=O)NCCCS(=O)(=O)O [Acamprosate calcium] (20 µM),1.02
6,CC(C)NCC(O)COc1cccc2[nH]c3ccccc3c12 (configuration not stated) [Carazolol] (20 µM),0.732
7,CC(C(=O)O)c1ccc(N2Cc3ccccc3C2=O)cc1 (configuration not stated) [Indoprofen] (20 µM),1.03
8,CC1(C)S[C@@H]2[C@H](NC(=O)[C@H](N)c3ccccc3)C(=O)N2[C@H]1C(=O)O [Ampicillin trihydrate] (20 µM),0.01 (active)
9,CCN1CCCC1CNC(=O)c1cc(S(=O)(=O)CC)c(N)cc1OC (configuration not stated) [Amisulpride] (20 µM),1.01
10,COC(=O)Nc1nc2cc(C(=O)c3ccc(F)cc3)ccc2[nH]1 [Flubendazol] (20 µM),1
11,CCOc1nc2cccc(C(=O)OCc3oc(=O)oc3C)c2n1Cc1ccc(-c2ccccc2-c2noc(=O)[nH]2)cc1 [Azilsartan medoxomil] (20 µM),1.01
12,COc1cc(C(=O)N2CCOCC2)cc(OC)c1OC [Trimetozine] (20 µM),1.05
13,"CC(C)NC[C@@H](O)COc1ccc(CC(N)=O)cc1 [(R,+) Atenolol] (20 µM)",1.05
14,O=C(O)Cc1sc(-c2ccccc2)nc1-c1ccc(Cl)cc1 [Fentiazac] (20 µM),0.999
15,Nc1nc(CC(=O)Nc2ccc(CCNC[C@H](O)c3ccccc3)cc2)cs1 [Mirabegron] (20 µM),1.02
16,NS(=O)(=O)c1cc2c(cc1Cl)NC(CC1CCCC1)NS2(=O)=O (configuration not stated) [Cyclopenthiazide] (20 µM),1.03
17,Cc1cc(/C=C/c2ccc3cc(N(C)C)ccc3[n+]2C)c(C)n1-c1ccccc1 [Pyrvinium pamoate] (20 µM),0.95
18,CN1CCC(=C2c3ccccc3C=Cc3ccccc32)CC1 [Cyproheptadine hydrochloride] (20 µM),1.18
19,Cc1ccccc1OCC(O)CO (configuration not stated) [Mephenesin] (20 µM),1.02
